# Bioassay records from PubChem BioAssay.
# In the library only some 2.8% were active in any assay of this set; here they are far more common.
# SENP6 inh = SENP6 protease inhibition | Q9GZR1 | Recombinant SENP6 catalytic domain, aminoluciferin luminescence | inhibition, % at 10 µM | 1.8% of 330,000 active | AID 2599;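 active = inhibition above about 50% at the single tested dose, limit read from the data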
# Target sequence (Q9GZR1 628-1112 limits assumed): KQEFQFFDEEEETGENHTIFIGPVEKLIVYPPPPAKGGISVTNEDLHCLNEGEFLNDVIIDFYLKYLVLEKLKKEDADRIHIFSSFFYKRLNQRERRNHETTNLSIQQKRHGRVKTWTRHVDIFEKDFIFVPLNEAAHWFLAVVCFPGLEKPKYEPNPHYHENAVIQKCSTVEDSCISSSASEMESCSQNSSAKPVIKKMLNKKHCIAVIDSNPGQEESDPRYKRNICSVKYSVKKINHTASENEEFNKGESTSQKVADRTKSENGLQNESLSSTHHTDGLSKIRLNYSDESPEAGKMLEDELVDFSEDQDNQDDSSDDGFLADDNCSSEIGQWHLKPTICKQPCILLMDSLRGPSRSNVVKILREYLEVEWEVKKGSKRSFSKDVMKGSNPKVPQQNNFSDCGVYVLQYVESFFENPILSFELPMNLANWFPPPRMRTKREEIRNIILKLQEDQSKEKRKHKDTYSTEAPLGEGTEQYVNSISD
# SENP8 block-1 = blocks the human protease SENP8; Q96LD8; purified SENP8, Z-RLRGG-aminoluciferin cleavage, luminescence; inhibition, % at 10 µM; 1.2% of 330,000 active; in the data active = inhibition above about 50%
# HSP90 inh = blocks HSP90-mediated luciferase refolding in reticulocyte lysate | Rabbit reticulocyte lysate, luciferase refolding luminescence, 3 h | inhibition, % at 5.6 µM | 0.91% of 290,000 active;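 active = inhibition above the screen-wide mean plus 3 SD, computed separately per campaign, cut at about 16% in these data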;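 note: inhibitors lower the luminescence because luciferase stays unfolded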
# SENP8 block-2 = SENP8 (human) protease inhibition | Q96LD8 | recombinant SENP8, Nedd8 substrate fluorescence | inhibition, % at 20 µM | 0.64% of 360,000 active | AID 602440; in the data active = inhibition mostly above about 40%, no sharp cut-off; inactive = mostly below about 27%
# SENP7 block = inhibitors of human SENP7 protease; 1.5% of 330,000 active; Q9BQF6; inhibition, % at 5 µM; AID 434973; recombinant SENP7, Z-RLRGG-aminoluciferin luminescence, 40 min;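 active = inhibition above about 50% at the single test dose, limit read from the data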
# Platelet DG rel = platelet dense granule release activity | human platelet-rich plasma, SFLLRN dense granule ATP release, luminescence | inhibition, %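 (compounds screened at 7.5 µM in platelet-rich plasma)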 | 0.22% of 300,000 active;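 active = mean replicate score, as percent of positive control, at or above 50; inconclusive = mean below 50 but at least one replicate at or above 50; inactive = mean and every replicate below 50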
# SENP8 confirm = human SENP8 inhibition, confirmed; shares compounds with SENP7 block; Recombinant SENP8, Z-RLRGG-aminoluciferin luminescence, 60 min; inhibition, % at 12.5 µM; 40% of 6,200 active;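 active = mean inhibition across replicates above about 50%, limit read from the data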
# SENP6 conf = human SENP6 inhibition, confirmed; 58% of 6,200 active; inhibition, % at 12.5 µM; shares compounds with SENP7 block; recombinant SENP6, Z-RLRGG-aminoluciferin luminescence
# SENP7 confirm = confirmation of human SENP7 protease inhibitors | shares compounds with SENP7 block | recombinant SENP7, Z-RLRGG-aminoluciferin luminescence, 40 min | inhibition, % at 12.5 µM | 69% of 6,200 active
# Casp3 SENP sel = inhibits human caspase-3 in SENP selectivity test; shares compounds with SENP7 block; purified caspase-3, Z-DEVD-aminoluciferin luminescence, 60 min; inhibition, % at 12.5 µM; 60% of 6,200 active;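 active = mean inhibition above about 50%, limit read from the data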
# SENP luc ctr = counter-screen for SENP inhibitors: luminescence interference; shares compounds with SENP7 block; Pre-incubated SENP8/Z-RLRGG-aminoluciferin, luciferase luminescence interference; inhibition, % at 12.5 µM; 39% of 6,200 active; AID 488919;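 active = mean inhibition above about 50% when retested at one dose, limit read from the data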
# Numbers stand for hits; i = inactive; ? = inconclusive; nt = not tested or not shown; ! = repeats disagree.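 Rule for the calls, unless noted: active = mean inhibition above about 50% in the one-dose retest (limit read from the data); inactive = the rest.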
SMILES,SENP6 inh,SENP8 block-1,HSP90 inh,SENP8 block-2,SENP7 block,Platelet DG rel,SENP8 confirm,SENP6 conf,SENP7 confirm,Casp3 SENP sel,SENP luc ctr
NC(=O)C1(N2CCCCC2)CCN(C(=O)CSc2nc3ccccc3s2)CC1,i,i,i,i,i,i,nt,nt,nt,nt,nt
C/C=C/c1ccccc1OCc1ccc(C(=O)O)o1,i,i,i,i,i,i,nt,nt,nt,nt,nt
NC(N)=NC(N)=Nc1cccc2ccccc12,61,i,i,i,66,i,i,i,i,i,i
Cc1cc2ncc(-c3ccccc3)nc2cc1C,95,95,i,i,97,i,97,99,102,96,92
Cc1cc(N2Cc3ccccc3C2)ccc1C=O,57,i,i,i,i,i,i,73,93,80,i
Cn1c(CNC(=O)c2ccco2)nnc1SCC(=O)Nc1ccc(Cl)cc1,i,i,nt,i,i,i,nt,nt,nt,nt,nt
COc1ccccc1C(CNC(=O)C1CC(=O)N(Cc2ccc(C)cc2)C1)N1CCCC1 (stereo not given),i,i,nt,i,i,i,nt,nt,nt,nt,nt
COc1ccc(NC(=O)c2cc3ccccc3o2)cc1,64,i,i,i,i,i,i,i,71,50,i
CCc1nnc(NS(=O)(=O)c2ccc(NS(=O)(=O)c3ccccc3[N+](=O)[O-])cc2)s1,i,i,i,i,i,i,nt,nt,nt,nt,nt
Cc1cc(C(=O)OCC(=O)NC(C)c2ccc(F)cc2)c(C)o1 (stereo not given),i,i,nt,i,i,nt,nt,nt,nt,nt,nt
Nc1c(N2CCCC2)cc(Cl)c2nonc12,91.4,83.4,i,i,i,i,i,85.6,74.5,i,i
CCC(=O)Nc1nc(-c2ccc3c(c2)OCCO3)cs1,i,i,i,i,i,i,nt,nt,nt,nt,nt
O=c1c2c([nH]c3ccc(Br)cc13)CCCC2,i,i,nt,i,i,i,nt,nt,nt,nt,nt
COc1ccc(Cl)cc1NC(=S)NNC(=O)c1cccs1,86,66,i,i,81,i,i,i,i,i,i
Nc1ccc(CSc2ccc(Cl)cc2)c(Cl)c1,nt,nt,nt,i,nt,nt,nt,nt,nt,nt,nt
O=C(/C(N=Nc1cccc([N+](=O)[O-])c1)=C(/O)c1ccc(Br)cc1)C(F)(F)F,i,i,i,i,i,i,nt,nt,nt,nt,nt
Nc1nc(Nc2ccccc2)nc2ccccc12,94,91,i,i,97,59,97,98,103,97,96
N#C/C(=N\Nc1cccc([N+](=O)[O-])c1)C(=O)c1ccc(Br)cc1,72,60,i,i,i,i,i,66,i,i,59
Clc1ccc(-n2nnc(-c3cccnc3)n2)cc1Cl,62,i,i,i,51,i,i,i,i,51,i
CC(OC(=O)c1ccc([N+](=O)[O-])s1)C(=O)NC1CCCCC1C (stereo not given),i,55,nt,i,i,nt,i,i,i,i,i
CN1CCN(CCCNc2c(C=O)c(=O)[nH]c3ccccc23)CC1,i,i,i,i,i,i,nt,nt,nt,nt,nt
N#CC1=C(N)Oc2c(oc(CO)cc2=O)C1c1ccccc1[N+](=O)[O-] (stereo not given),i,i,i,i,i,i,nt,nt,nt,nt,nt
Cc1cccc2c1cnn2C(=O)Nc1cc(F)ccc1F,61.2,i,i,i,i,i,i,i,i,i,i
Cc1ccccc1NC(=O)CSc1nnc(Cc2ccccc2)c(=O)n1N,i,i,nt,i,i,i,nt,nt,nt,nt,nt
N#C/C(=C(/O)c1ccc([N+](=O)[O-])o1)c1nc2ccccc2[nH]1,66,i,i,i,i,i,i,i,i,i,i
SMILES,SENP6 inh,SENP8 block-1,HSP90 inh,SENP8 block-2,SENP7 block,Platelet DG rel,SENP8 confirm,SENP6 conf,SENP7 confirm,Casp3 SENP sel,SENP luc ctr
Cn1c(C(=O)O)cc2cc(Oc3ccccc3)ccc21,80,64,i,i,i,i,i,66,82,71,72
c1ccc(Nc2nnc(-c3cccc4ccccc34)o2)cc1,i,i,i,i,65.1,i,i,i,52.7,i,i
COc1cc2c3c(c1)c(C1=NC(=S)NC1=O)c(O)n3C(C)(C)C=C2C,i,i,i,i,i,i,nt,nt,nt,nt,nt
N#Cc1c(Nc2ccc(Cl)cc2)s[nH]c1=O,58.6,i,i,i,i,i,56.0,i,84.7,68.7,i
CN(C)CCCN(C(=O)COc1ccc(Cl)cc1)c1nc2ccc(F)cc2s1,55,i,i,i,i,i,i,i,i,i,i
Cc1ccc(-c2cc3onc(-c4ccccc4)c3c(=O)n2C)cc1,92.8,91.7,nt,i,96.1,nt,i,i,i,i,i
O=C(Nc1nnc(-c2ccccc2)s1)c1ccccc1O,80,84,i,i,63,i,i,i,i,i,i
CC(=O)c1sc(Nc2nc3ccc(F)cc3s2)nc1C,81,53,i,i,i,i,i,72,90,i,i
CC(C)(C)n1nc(-c2ccc(F)cc2)c2c(N)ncnc21,i,i,i,i,i,i,nt,nt,nt,nt,nt
COc1ccc(OC)c(CC(=O)N2CCc3cc(OC)c(OC)cc3C2)c1,i,i,i,i,i,i,nt,nt,nt,nt,nt
Cc1cc(N/N=C/c2ccc3c(c2)OCO3)nc2ccccc12,59,i,i,i,70,i,i,68,88,i,i
Cc1ccc(NC(=O)c2sc3ccccc3c2Cl)nc1,72,63,i,i,93,i,i,i,i,i,i
O=C(Nc1nc2ccccc2[nH]1)c1ccccc1[N+](=O)[O-],i,i,i,i,i,i,nt,nt,nt,nt,nt
COC(=O)[C@H](CCSC)NC(=O)Cn1cc(C)c(=O)[nH]c1=O,nt,nt,nt,i,nt,nt,nt,nt,nt,nt,nt
O=C(N/N=C\c1ccc(F)cc1)c1ccc(F)cc1,i,i,i,i,i,i,nt,nt,nt,nt,nt
O=C(Nc1ccc(F)cc1)C1CCCO1 (stereo not given),i,i,i,i,i,i,nt,nt,nt,nt,nt
Cc1cc(C(=O)Nc2ccc(OCc3ccccc3)cc2)c(C)o1,101.4,94.1,i,i,99.5,i,73.7,96.4,101.4,95.1,64.4
Cc1ccc(NC(=O)c2cc3ccccc3o2)nc1,63,i,nt,i,65,i,58,58,87,74,67
Cc1ccc(C(=O)c2sc3nsc(C)c3c2N)cc1,57,i,i,i,53,i,i,i,60,i,i
O=C(Nc1ccccc1)c1ccc(-c2ccccc2)s1,i,i,i,i,83.9,i,i,i,i,67.2,i
O=c1oc(-c2cccs2)nc2sc3c(c12)CCCC3,75,74,i,i,89,i,i,i,i,70,i
Cc1cc(C)n(-c2ccc(C(=O)Nc3sccc3C(N)=O)cc2)n1,75,i,i,i,63,i,64,64,82,58,i
